Data from PubChem BioAssay AID777 (Sanford-Burnham Center for Chemical Genomics, 2007).
Hit rate of the full screen: of about 96,000 compounds, about 19,000 (20%) were called active.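 Rule for the calls: active = blocking of liver enzyme CYP2C9 beyond about 50% at 5 µM (limit read from the data); inactive = the rest.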 Not all results are given here.

Target: Cytochrome P450 2C9 (Homo sapiens) (UniProt P11712)
Test: blockers of cytochrome P450 2C9 activity – biochemical, luminescence, ADME assay, primary screen (AID 777)
Details: CYP2C9 Supersomes, luciferin-H conversion, at 5 µM, hits give high values

Sequence of Cytochrome P450 2C9 (Homo sapiens) (P11712 whole entry, looked up): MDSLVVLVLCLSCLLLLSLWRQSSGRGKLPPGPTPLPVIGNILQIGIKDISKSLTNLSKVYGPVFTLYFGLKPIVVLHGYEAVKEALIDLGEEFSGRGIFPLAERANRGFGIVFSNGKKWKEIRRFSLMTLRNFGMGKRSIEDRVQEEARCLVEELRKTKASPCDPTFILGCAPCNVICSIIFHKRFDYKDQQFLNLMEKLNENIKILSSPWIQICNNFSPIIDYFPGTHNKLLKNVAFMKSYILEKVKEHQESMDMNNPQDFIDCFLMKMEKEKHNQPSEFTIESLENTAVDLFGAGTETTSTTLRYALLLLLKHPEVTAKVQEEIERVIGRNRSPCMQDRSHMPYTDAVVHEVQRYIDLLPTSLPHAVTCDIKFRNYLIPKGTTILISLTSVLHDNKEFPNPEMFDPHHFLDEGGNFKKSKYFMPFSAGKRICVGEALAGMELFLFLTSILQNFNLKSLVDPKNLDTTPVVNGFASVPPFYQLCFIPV

SMILES	inhibition
Cc1ccc(-c2noc(-c3ccccc3C(=O)NCC3CCCO3)n2)cc1 (stereo not given)	70.8% (active)
O=C(O)Cc1ccc(NC(=O)c2cccs2)cc1	-6.9% (inactive)
COC(=O)CSc1nc(C2CC2)nc2ccccc12	48% (inactive)
CC(C)C(=O)N1c2ccccc2NC2=C(C(=O)CCC2)C1c1ccc(N(C)C)cc1 (stereo not given)	16.8% (inactive)
Nc1ccccc1SCc1cc([N+](=O)[O-])cc2c1OCOC2	53.9% (active)
Cn1c(=N)n(CC(O)c2ccccc2)c2ccccc21 (stereo not given)	-27.2% (inactive)
Cc1cc2ccccc2n1CCNC(=O)COc1ccc2ccccc2c1	33.5% (inactive)
Cc1ccc(-n2nc(N)c3c(=O)oc(N(C)C)nc32)cc1	11.3% (inactive)
CN1CCc2c(sc3c2c(NCc2ccco2)nc2nnnn23)C1	45.7% (inactive)
Cc1ccc(S(=O)(=O)N(c2cccc(C)c2)C2CCS(=O)(=O)C2)cc1 (stereo not given)	7.2% (inactive)
O=C(O)C1CC=CCC1C(=O)NCCc1ccccc1 (stereo not given)	-21.1% (inactive)
O=C1C(C=NCC2CCCO2)=C(O)c2ccccc21 (stereo not given)	3.5% (inactive)
O=C(NC(C(=O)NCCN1CCOCC1)C12CC3CC(CC(C3)C1)C2)C1CCCCC1 (stereo not given)	18.3% (inactive)
Cc1c(C#N)c2ncn(CC#N)c(=O)c2n1-c1ccccc1	-15.9% (inactive)
Cc1cccc(NC(=O)COc2ccccc2C)n1	19.4% (inactive)
COc1ccc(OC)c(N=Cc2c(O)[nH]c3ccccc23)c1	15.1% (inactive)
Nc1c(-c2cccc(Cl)c2)cnn1-c1cccc([N+](=O)[O-])c1	4.4% (inactive)
COc1ccc(C2=Nc3cc(C)ccc3OC2)cc1	19.1% (inactive)
Cc1nc(NNC(=O)c2ccccc2)cc(-c2ccccc2)n1	62.7% (active)
CC1CN(C2CCCCC2)c2nc3c(c(=O)n(C)c(=O)n3C)n2C1 (stereo not given)	82.2% (active)
COC(=O)c1sccc1NC(=O)CSc1ccccc1NS(=O)(=O)c1cc(Cl)ccc1Cl	84.2% (active)
CCCC(C(=O)NCc1ccco1)N(C(=O)CNS(=O)(=O)c1ccccc1)C1CCCC1 (stereo not given)	40.6% (inactive)
CCN(Cc1ccncc1)C(=O)c1cccc(S(=O)(=O)N2CCOCC2)c1	94.8% (active)
COc1cccc2cc(C(C)N(CCCN3CCOCC3)C(=O)Nc3ccc(Cl)cc3)oc12 (stereo not given)	53.4% (active)
Cc1ccc2c(c1)c1ncnc(N3CCc4ccccc4C3)c1n2C	73% (active)

SMILES	inhibition
CCN(CC)CCn1c(=S)[nH]c2ncccc2c1=O	16.3% (inactive)
CC1CCCN(C(=O)Cn2c(=O)oc3ccccc32)C1 (stereo not given)	7.8% (inactive)
COCCN(CC(=O)Nc1ccccc1C)S(=O)(=O)c1ccc(S(=O)(=O)N2CCCC2)cc1	16.5% (inactive)
O=C(Nc1nnc(SCc2ccccc2)s1)c1ccco1	6.2% (inactive)
O=C(NCc1ccco1)C1CCCN(S(=O)(=O)c2cccc3nonc23)C1 (stereo not given)	2.8% (inactive)
CCCCCCC(=O)Nc1nc(C)c(-c2csc(Nc3cccc(OC)c3)n2)s1	19.4% (inactive)
Cc1ccccc1-n1nnc2c(=O)oc3ccccc3c21	5.8% (inactive)
CC1CCCCC1NC(=O)CCS(=O)(=O)c1cccc2nonc12 (stereo not given)	7.9% (inactive)
N#Cc1nc(COc2ccc(Cl)cc2)oc1N1CCCC1	39.8% (inactive)
O=C(Nc1ccc2nc3n(c(=O)c2c1)CCCCC3)c1ccccc1Cl	41.7% (inactive)
CC(C)NC(=O)C(=O)NCCN1CCN(S(=O)(=O)c2ccc(Cl)cc2)CC1	20.7% (inactive)
CC1OC2C(OC1C)N(S(C)(=O)=O)CCN2S(C)(=O)=O (stereo not given)	-6.8% (inactive)
Cc1cc(C)c(C#N)c(SCS(=O)c2ccc(C(C)(C)C)cc2)n1 (stereo not given)	-50.8% (inactive)
Cn1c(=O)c2c(nc(SCC(=O)Nc3ccccc3N3CCCCC3)n2C)n(C)c1=O	93.9% (active)
C=C(C)Cn1c(N2CCCC2)nc2c1c(=O)[nH]c(=O)n2C	-5% (inactive)
COC(=O)N1CN(C(=O)OC)CN(C(=O)OC)C1	-12.2% (inactive)
CCOC(=O)C1=C(C)NC(C)=C(C(=O)OCC)C1c1ccccn1	94.2% (active)
CCn1c(=N)c(S(=O)(=O)c2ccc(F)cc2)cc2c(=O)n3ccccc3nc21	-0.6% (inactive)
C=C(C)CSc1nnc(-c2ccc(C)cc2)n1N	1.1% (inactive)
Cc1nn(-c2ccccc2)c(Cl)c1C(=O)Nc1ccccc1	-47% (inactive)
Cn1c2ccccc2c2c(C(=O)N3CCN(c4ccc(F)cc4)CC3)cn(C3CCCC3)c(=O)c21	89.6% (active)
Cc1ccccc1-n1nc(C)c2cc(C(=O)NC3CC3)sc21	37.1% (inactive)
CCN(CC)CCCNC(=O)CCc1ccccc1	1.4% (inactive)
COc1ccc(N2C(=O)C3CCCN3C2c2cccc(OC)c2)cc1 (stereo not given)	16.3% (inactive)
N#Cc1ccc(CSc2nnc(-c3ccccn3)n2-c2ccc(Cl)cc2)cc1	7.5% (inactive)

SMILES	inhibition
CC1Cc2ccccc2N1C(=O)CSc1nc2ccccc2o1 (stereo not given)	28.2% (inactive)
CCN(CC)C(=O)CCC(=O)Nc1ccc(C(=O)OC)cc1	8.6% (inactive)
CC(C)C1C2=C(CC(C)(C)CC2=O)ON1c1ccccc1 (stereo not given)	28.7% (inactive)
CCOC(=O)c1oc2ccccc2c1NC(=O)c1cccs1	20.2% (inactive)
Cc1ccc(-c2ccnc3nc(Sc4ncc(C(F)(F)F)cc4Cl)nn23)cc1	9.8% (inactive)
O=C(Nc1c(Cl)cccc1Cl)C1CCC1	0.8% (inactive)
CC(=O)Nc1ccc(S(=O)(=O)Nc2cccc(NC(=O)C(C)(C)C)c2)cc1	59.2% (active)
Cc1ccc(C(=O)/C=C/c2c(C)nn(-c3ccccc3)c2Cl)cc1	90.4% (active)
Cc1cccc(C(=O)N2CCCN(C(=O)c3cccc(C)c3)CC2)c1	70.4% (active)
Cc1[nH]c2ccc(S(N)(=O)=O)cc2c1C	-42.1% (inactive)
O=C(CN1C2CCC1CC(NC(=O)C1CC1)C2)NCc1ccccc1 (stereo not given)	-10.9% (inactive)
COC(=O)c1c(-c2ccc(C)cc2)csc1N	31.9% (inactive)
CC(C)C(=O)Nc1cccc(C(=O)Nc2ccc3c(c2)OCO3)c1	57.2% (active)
O=C(Nc1cccn(Cc2c(Cl)cccc2Cl)c1=O)c1ccc(Cl)cc1	71.8% (active)
O=c1c2ccccc2oc2nc3n(c(=O)c12)CCCS3	-21.3% (inactive)
COc1ccc(NC(=O)C(CC(C)C)NS(=O)(=O)c2ccc3c(c2)CCN3C(C)=O)cc1OC (stereo not given)	7.4% (inactive)
O=C(Nc1cnccn1)c1cccnc1	-0.8% (inactive)
O=C(C(c1ccccc1)c1ccccc1)N1CCN(CC(O)COc2ccccc2)CC1 (stereo not given)	65.6% (active)
c1ccc2c(-c3nn4nnnc4c4ccccc34)cccc2c1	13.8% (inactive)
CCOc1nc(NCCN2CCOCC2)nc(Nc2ccc(C)cc2)n1	13% (inactive)
CC1=CC(C)(C)Nc2ccc(OC(=O)C(Cc3ccccc3)N3C(=O)C4CCCCC4C3=O)cc21 (stereo not given)	72.8% (active)
Cc1nc(Cl)c2oc3ccccc3c2n1	9% (inactive)
COc1ccc(N2C(=O)CCC(C(=O)Nc3ccccn3)C2c2ccc(OC)c(OC)c2)cc1 (stereo not given)	2.6% (inactive)
CCC(=O)c1ccc(OCC(O)CN2CC(C)OC(C)C2)cc1 (stereo not given)	18.3% (inactive)
CCOC(=O)C1CCN(C(=O)C2CCN(S(=O)(=O)N3CCCC3)CC2)CC1	20.7% (inactive)

SMILES	inhibition
CC(C)=CC(=O)Nc1nnc(-c2ccc(F)cc2)s1	9% (inactive)
COCCOC(=O)C1=C(C)NC(=O)NC1c1ccc(Cl)cc1 (stereo not given)	-3% (inactive)
COc1ccc(C)cc1NC(=O)CCC(=O)Nc1nnc(C(F)(F)F)s1	50.2% (active)
COc1cccc(C(=O)Nc2ccc(N3CCCC3)cc2)c1	11.9% (inactive)
CCOC(=O)c1cnc(-c2ccccc2)nc1Oc1ccc(C)cc1	65.7% (active)
Cc1ccc(NC(=O)N2CCC(C(=O)NCc3ccc(F)cc3)CC2)cc1	34% (inactive)
COc1ccc(Cc2nnc(NC(=O)Cc3cccs3)s2)cc1	24.4% (inactive)
COc1ccccc1CNCc1cccs1	18.8% (inactive)
COC(=O)CCSc1cc([N+](=O)[O-])cc2c1c(C1OCCS1)nn2-c1ccccc1 (stereo not given)	34.3% (inactive)
CCOc1ccccc1Nc1nnc(SCC(=O)Nc2cc(C)on2)s1	7.4% (inactive)
COc1ccc2c(c1)cc1n2CCN=C1NN	42.7% (inactive)
FC(F)(F)c1cc(-c2ccco2)nc(N2CCOCC2)n1	-16.1% (inactive)
O=C(O)C1CC(=O)N(Cc2cccnc2)C1 (stereo not given)	-22% (inactive)
CC(C)(C)c1nc(NCC2CCCO2)c2nnn(Cc3ccccc3)c2n1 (stereo not given)	32.7% (inactive)
N/C(=N\OC(=O)CCC1CCCCC1)c1ccccn1	0.9% (inactive)
O=C(CN1CCN(S(=O)(=O)c2ccc(Cl)s2)CC1)NCc1ccc(Cl)cc1	55.1% (active)
CS(=O)(=O)N1CCCC(C(=O)N2CCOCC2)C1 (stereo not given)	-11.8% (inactive)
CON(C)S(=O)(=O)c1ccc2c(c1)NC(=O)C1CCCN21 (stereo not given)	44% (inactive)
Cc1oc(-c2ccccc2Cl)[n+]([O-])c1C	7.1% (inactive)
CC(C)c1nnc(NC(=O)C2CCCN2S(=O)(=O)c2ccc(Cl)cc2)s1 (stereo not given)	86.2% (active)
COc1ccc(N2C(=O)C3CCCN3C2c2cc(OC)c(OC)cc2OC)cc1 (stereo not given)	-1.9% (inactive)
Cc1c(CN2CCC(C)CC2)c(=O)n(-c2ccccc2)n1C	-8% (inactive)
O=C(CN1C(=O)NC2(CCCC2)C1=O)Nc1ccc(F)c(F)c1F	-34.9% (inactive)
FC(F)(F)c1cccc(NC(=S)Nc2cccc(Cl)c2)c1	-83% (inactive)
Cn1c(-c2ccc(F)cc2)cnc1SCC(=O)NCc1ccco1	9.5% (inactive)
